Fewer than 10 of roughly 1,100 compounds were called active. Another 6% or so got no clear call; they are omitted. Calls follow the shape of the dose curve; as a rule, active = well fitted cell-killing curve with a large enough effect; inconclusive = small, poorly fitted or top-dose-only effect; inactive = flat fitted curve, though single readings scatter. Only a sample is shown. Where a call stands in place of a potency, no number is given.
Assay: qHTS of Nrf2 Activators: Hit Validation in Cytotox Assay;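 also: compound exposure lasted 24 hours before the ATP readout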
Settings: Cell viability counter-screen for Nrf2 activator hits; series mostly up to 46.1 µM
From the text: Many diseases have some form of oxidative stress injury and ties to inflammation, causing a host of problems for the patient. The antioxidant response element (ARE) plays an important role in alleviating the harmful effects of oxidative stress. The antioxidant response element (ARE) is a transcriptional regulatory element involved in the activation of genes coding for a number of antioxidant proteins and detoxifying enzymes. These enzymes work in concert to protect tissues from oxidative insults and chemical toxicities in human hepatocytes and immune cells. The protective effects of ARE activation are primarily triggered through Nrf2 (NF-E2-related factor) binding to and activating AREs. It is known that Nrf2 controls the production of over 250 antioxidant and detoxification proteins (Hu et al., 2006), thereby protecting tissues by increasing cellular antioxidant content and suppressing inflammatory signaling pathways. The transcription factor Nrf2 is a central link between oxidative chemicals, such as phenolic antioxidants and electrophilic compounds, and the activation of ARE. Nrf2 levels are constitutively low as a consequence of its interaction with Keap1, which targets its degradation (Zipper and Mulcahy, 2002). Electrophiles react with key cysteine residues in Keap1, releasing Nrf2 and allowing its translocation to the nucleus. Once within the nucleus, Nrf2 complexes with coactivators such as p300, and binds to the AREs to induce gene transcription of cytoprotective enzymes, resulting in the prevention of toxicity. Activation of Nrf2 protects tissues by increasing cellular antioxidant content and suppressing inflammatory signaling pathways. Identifying novel and potent Nrf2 activators by using the AREc32 cell line to detect ARE activation by small molecules will lead to the identification and development of probes to study protective pathways in multiple tissues. These specific probes are essential to study the ARE pathway, and eventually to determine whether this pathway does activate genes that could protect against a host of diseases, including cardiovascular diseases, obesity, diabetes, Alzheimer's, and Parkinson's disease.
This project's aim is to identify novel and potent Nrf2 activators by using the AREc32 cell line to detect ARE activation by small molecules, which will lead to the identification and development of probes to study the ARE pathway. Cytotoxic compounds are flagged as active, and inactivity is desired in this assay.
NIH Chemical Genomics Center [NCGC]
NIH Molecular Libraries Probe Centers Network [MLPCN]
Assay Submitter (PI): Curtis Klaassen, University of Kansas Medical Center
Cell viability after compound treatment was measured using a luciferase-coupled ATP quantitation assay (CellTiter-Glo, Promega) in AREc32_fluc cells. The change of intracellular ATP content indicates the number of metabolically competent cells after compound treatment. AREc32_fluc cells were harvested from T225 flask and resuspended in phenol red free OPTI-MEM medium with 5% FBS. Then 5 microL of 200,000 cells/ml resuspended cells was dispensed into each well of white, solid bottom, 1536-well tissue culture-treated plates using a Multidrop Combi dispenser. After overnight culture at 37 degrees C with 5% CO2, a total of 23 nL of compounds at 7 selected concentrations from the cherry pick or positive control (40 uM stock of CDDO-IM and 2 mM of tBHQ) in DMSO was transferred to each well of the assay plate using a pintool (Kalypsys, San Diego, CA), and the plates were further incubated at 37 degrees C with 5% CO2 for 24 hours. After that, 4 microL of CellTilter-GloTM luminescent substrate mix (Promega) was added to each well. The plate was incubated at room temperature for 30 minutes. The plates were measured on a ViewLux plate reader (PerkinElmer) with clear filter.
Potency is read from the fitted curve at half-maximal effect.

SMILES | Potency
C(=Cc1cnnc2ccccc12)c1ccccc1 | inactive
CN1CCCC1CCNc1ccc2c(=O)c3ccccc3oc2c1 (stereo not given) | inactive
S=c1[nH]nc(-c2ccncc2)n1/N=C/C=C/c1ccco1 | inactive
O=C(Nc1ccccc1F)c1cc(-c2ccco2)nc2ccccc12 | inactive
Fc1ccc2nc(Nc3nc4c(F)cc(F)cc4s3)sc2c1 | inactive
COC(=O)c1sccc1NC(=O)c1cccc(OC)c1 | inactive
COc1ccc([N+](=O)[O-])cc1C1NN=C(c2ccccc2O)S1 (stereo not given) | inactive
c1ccc(-c2cc3c(-n4cccc4)ncnc3o2)cc1 | inactive
COC(=O)c1c(NC(=O)/C=C/C(=O)O)sc(C)c1-c1ccc(C(C)C)cc1 | inactive
CC1CCCCC1NC(=O)COC(=O)c1c2c(nc3ccccc13)/C(=C/c1ccco1)CC2 (stereo not given) | inactive
Cc1ccccc1OCC(=O)Nc1ccccc1CO | inactive
Cc1cc(=O)oc2c(C(=O)/C=C\c3cccs3)c(O)ccc12 | inactive
C/C(=N\NC(=O)COc1ccccc1[N+](=O)[O-])c1cccs1 | inactive
CCOc1ccccc1NC(=S)NC(=O)c1ccco1 | inactive
O=C(Nc1ccccn1)Nc1ccccc1Cl | inactive
Fc1cc(F)c2nc(Nc3nc4cc5c(cc4s3)OCO5)sc2c1 | inactive
Cc1cc(NC(=O)c2ccccc2)nc2c1c(=O)oc1ccccc12 | inactive
COc1cccc(-c2nc3n(n2)CCc2ccccc2-3)c1 | inactive
N#Cc1cnc2cc(-c3ccccc3)nn2c1N | inactive
CCCCn1c(O)c(N=Nc2ccccn2)c2ccccc21 | inactive
O=C(NCc1ccco1)c1ccccc1-c1nc(-c2ccc(F)cc2)no1 | inactive
Cc1cc(=O)n2nc(-c3ccccc3)sc2c1C#N | inactive
O=C1C(Cl)=C(N2CCN(c3ccccc3[N+](=O)[O-])CC2)C(=O)c2ccccc21 | 18.4 µM (active)
Cc1c(Cl)cccc1NC(=S)NC(=O)c1ccccc1 | inactive
Cc1nc(-c2ccccn2)sc1C(=O)Nc1ccc(F)cc1 | inactive
CCn1c(SCC(=O)N/N=C/C=C/c2ccco2)nc2ccccc21 | inactive

SMILES | Potency
Cc1cc(SCC(=O)c2cccs2)nc2ccccc12 | inactive
Fc1ccccc1-c1nc(-c2ccc(Cl)cc2)no1 | inactive
c1ccc(-c2nc3c4ccccc4ccn3c2Cc2ccsc2)cc1 | inactive
Cn1c(N/N=C/c2cccs2)cc(=O)n(C)c1=O | inactive
Brc1ccccc1/C=N/Nc1ccccn1 | inactive
C#CCSc1nc(-c2ccccc2)cc(C(F)(F)F)c1C#N | inactive
Clc1ccc(Br)cc1-c1nc(-c2ccncc2)no1 | inactive
O=C(Nc1ccc(F)cc1)c1nsc(Cl)c1Cl | inactive
CN1c2ccsc2/C(=N/Nc2ccccc2)CS1(=O)=O | inactive
COC(=O)c1ccc2nc(-c3cccc(Br)c3)c(Cc3ccccc3OC)n2c1 | inactive
O=C(Nc1ccccn1)c1csc2c1CCCC2 | inactive
NC(=O)c1c(NC(=O)c2ccco2)sc2c1CCC2 | inactive
O=C(NC(=S)Nc1ccc(Br)cn1)c1cccs1 | inactive
CC(=O)c1cccc(NC(=O)c2cc(Cl)sc2Cl)c1 | inactive
COc1ccccc1NC(=O)C(=O)Nc1ccccn1 | inactive
N#Cc1c(-c2ccco2)cc(-c2ccc(F)cc2)nc1N | inactive
O=C(NC(=S)Nc1cc([N+](=O)[O-])ccc1Cl)c1ccccc1 | inactive
Cc1[nH]c2ccccc2c1N=Nc1ccccc1F | inactive
c1ccc2c(-c3nc4ncccc4o3)cccc2c1 | inactive
c1ccc2c(c1)nnn2-c1ncnc2sccc12 | inactive
CC(C)CCn1c(O)c(N=Nc2ccccn2)c2ccccc21 | inactive
CS(=O)(=O)c1ccc2nc(NC(=O)CCS(=O)(=O)c3ccccc3)sc2c1 | inactive
CC(C)Nc1ccc(-c2nc(-c3ccco3)no2)cc1[N+](=O)[O-] | inactive
N#Cc1cccn1-c1nccc(-c2cccs2)n1 | inactive
NC(=O)c1oc2ccccc2c1NC(=O)c1ccco1 | inactive
COc1ccccc1C=Cc1ccnc2ccccc12 | inactive

SMILES | Potency
COc1cc(/C=N/Nc2nc3ccccc3s2)ccc1OC(=O)c1ccccc1F | inactive
Cc1ccc(S(=O)(=O)c2nc(S(C)(=O)=O)sc2N2CCC(C)CC2)cc1 | inactive
COc1ccc(Cl)cc1-c1nc(-c2ccncc2)no1 | inactive
O=c1[nH]c(O)c(/C=C2\C=Nc3ccc(Br)cc32)[nH]1 | inactive
O=C(N/N=C/c1ccc(-c2cccc([N+](=O)[O-])c2)o1)c1cccs1 | inactive
O=C(/C=C/c1ccccc1Cl)Nc1nc(-c2cccs2)ns1 | inactive
O=C(Nc1ccccc1[N+](=O)[O-])C1COc2ccccc2O1 (stereo not given) | inactive
Clc1nc(-c2ccccc2)cc(-c2ccccc2)n1 | inactive
N/C(=N\OC(=O)c1ccco1)c1cccc(Br)c1 | inactive
COc1ccc(O)c(-c2cc(-c3ccccc3Cl)[nH]n2)c1 | inactive
O=C(N/N=C\c1ccco1)Nc1cccc(Cl)c1 | inactive
O=C(Nc1cc(-c2nc3cc(Cl)ccc3o2)ccc1Cl)c1ccco1 | inactive
Cc1csc(NC(=O)/C=C/c2ccco2)n1 | inactive
CCOC(=O)c1sc(NC(=O)c2ccccc2F)c(C(N)=O)c1C | inactive
Cc1ccc(N=C2NC(=O)S/C2=C\c2ccco2)cc1 | inactive
COc1c(C(=O)Nc2nnc(C3CC3)s2)csc1Cl | inactive
Cc1ccc(S(=O)(=O)/N=C(/NNC(=O)c2cccc(Cl)c2)c2ccccc2)cc1 | inactive
O=c1cc(-c2ccccc2Cl)oc2c(Br)ccc(O)c12 | inactive
O=Cc1c(NCc2ccco2)nc2ccccn2c1=O | inactive
O=c1c2ccccc2oc2cc(Br)ccc12 | inactive
N#CC1CC(c2ccccc2)=NN1c1ccccc1[N+](=O)[O-] (stereo not given) | inactive
CC(/C=N/NC(=O)Cc1cccn1C)=C\c1ccco1 | inactive
CS(=O)(=O)Nc1ccc(C(=O)Nc2cccc([N+](=O)[O-])c2)cc1 | inactive
CCOC(=O)c1ccccc1N/C=C/C(=O)c1cccs1 | inactive
c1ccc(N2CC3COc4ccccc4C3=N2)cc1 (stereo not given) | inactive
COc1ccc(/C(N)=N/OC(=O)c2cccc([N+](=O)[O-])c2)cc1 | inactive

SMILES | Potency
O=C(Nc1nc2ccc(F)cc2s1)c1ccc([N+](=O)[O-])o1 | inactive
O=C(CSc1nc2c(sc3ccccc32)c(=O)n1-c1ccccc1)NCc1ccco1 | inactive
Nc1ccc2c(c1)Cc1c(F)cccc1-2 | inactive
CCOC(=O)c1c(-c2ccco2)csc1NC(=O)CSc1nnc(N)s1 | inactive
O=C1/C(=C/c2ccccc2O)SC(=S)N1Cc1cccnc1 | inactive
CCOC(=O)COn1c(=O)c(-c2ccco2)[n+]([O-])c2ccccc21 | inactive
O=c1[nH]c(/C(Cl)=C/c2cc(Cl)ccc2O)nc2cc(Cl)ccc12 | inactive
Cc1ccc(NC(=O)COCc2cc(-c3cccs3)on2)cc1Cl | inactive
Clc1cccc(Cc2c(-c3ccco3)nc3c4ccccc4ccn23)c1 | inactive
O=c1oc2ccccc2cc1-c1nc(-c2cccs2)cs1 | inactive
OCC1OC(n2cnc3c(NCc4ccccc4O)ncnc32)C(O)C1O (stereo not given) | 5.17 µM (active)
O=C1C(=Cc2ccccc2[N+](=O)[O-])Cc2ccccc21 | inactive
Cc1ccc([N+](=O)[O-])cc1NC(=O)c1ccc(C(C)(C)C)cc1 | inactive
N#C/C(=C1/C(=O)Nc2ccc(Br)cc21)c1ccccn1 | inactive
COC(=O)C1=C(C)NC(=O)/C1=C\c1ccco1 | inactive
CCOC(=O)N1CCc2c(sc3c2C(=O)NC(c2ccccc2)N3)C1 (stereo not given) | inactive
CCOC(=O)N/N=C\C=C\c1ccco1 | inactive
COC(=O)c1c(NC(=O)c2ccco2)sc(C)c1C | inactive
COc1ccc2[nH]c3c(NCc4ccco4)ncnc3c2c1 | inactive
S=c1[nH]nc(-c2ccco2)n1/N=C/c1cccc(Cl)c1Cl | inactive
O=C(/C(C=Nc1ccc(F)cc1)=C(/O)c1ccco1)C(F)(F)F | inactive
Cc1sc2c(c1C)C(=O)NC(c1ccccc1F)N2 (stereo not given) | inactive
O=C(/C=C/c1ccc2c(c1)OCO2)c1ccc(O)cc1O | inactive
CCNc1ccc(-c2nc(-c3ccco3)no2)cc1[N+](=O)[O-] | inactive
Cn1cnnc1Sc1ccc(/C=C/C(=O)c2ccc(O)cc2)cc1[N+](=O)[O-] | inactive
Cc1ccc([N+](=O)[O-])c(OCc2ncc(Cl)n2C)c1 | inactive

SMILES | Potency
c1cncc(-c2noc(-c3cccc4ccccc34)n2)c1 | inactive
O=C(Cn1ncc(Cl)c(Cl)c1=O)NC1CCS(=O)(=O)C1 (stereo not given) | inactive
Cc1cc(C)c(C#N)c(SCC(=O)c2cccs2)n1 | inactive
O=C(CSc1ccc(-c2ccco2)nn1)N1CCCC1 | inactive
O=C(c1ccccc1)[C@@H]1[C@@H]2C(=O)N(c3ccc(F)cc3)C(=O)[C@@H]2C2CCCN21 (stereo not given in full) | inactive
O=[N+]([O-])c1ccc(/C=[N+](\[O-])[C@@H]2CCCC[C@@H]2/[N+]([O-])=C/c2ccc([N+](=O)[O-])o2)o1 | 18.4 µM (active)
O=C(Nc1ccccn1)c1ccc(Cl)c([N+](=O)[O-])c1 | inactive
O=C1C(Cl)=C(Nc2ccccc2)C(=O)c2ccccc21 | 16.4 µM (active)
COc1ccccc1Nc1nc2ccccc2n2cnnc12 | inactive
O=C(Cn1cnc2scc(-c3cccc([N+](=O)[O-])c3)c2c1=O)NCc1ccco1 | inactive
S=C(NNc1ccc2ccccc2c1)NC1CCCCC1 | inactive
O=C(/C=C/c1ccco1)Nc1cccc(S(=O)(=O)N2CCOCC2)c1 | inactive
CCCn1c(-c2cccs2)nc2nc3ccccc3nc21 | inactive
O=c1[nH]ncc(N/N=C\c2cccs2)c1Cl | inactive
Nc1c(Cl)cc(N=Nc2ccccc2)cc1Cl | inactive
O=C(c1nn2c(C(F)(F)F)cc(-c3ccco3)nc2c1Br)N1CCCc2ccccc21 | inactive
O=C(NC(=S)Nc1nc(-c2ccccc2)cs1)c1cccs1 | inactive
Clc1ccccc1NN=Cc1ccccn1 | inactive
O=C(/C=C/c1ccco1)Nc1cccnc1Cl | inactive
Cc1ccc2ccc(C3C(=O)c4ccccc4C3=O)nc2c1 | inactive
CC(=O)Nc1cc(-c2ccsc2)cn2c(-c3ccc(F)cc3)cnc12 | inactive
O=[N+]([O-])c1ccc(SCc2ccco2)cc1N1CCOCC1 | inactive
O=C(N=Nc1c(O)[nH]c2ccc(Br)cc12)c1ccco1 | inactive
COc1ccc(C=O)cc1OS(=O)(=O)c1ccccc1[N+](=O)[O-] | inactive
O=C(CSc1ccccn1)N/N=C/c1ccccc1[N+](=O)[O-] | inactive
CNc1ccccc(C(=O)/C=C/c2ccccc2OC)c1=O | inactive

Reference: PubChem BioAssay AID651595 (National Center for Advancing Translational Sciences (NCATS), 2012)
